Consider 82 molecules from PubChem BioAssay AID624416 (The Scripps Research Institute Molecular Screening Center, 2012).

The whole screen tested about 360,000 compounds, of which about 1,500 (0.42%) were called active. The full list was thinned out, with actives kept by preference. Unmarked numbers belong to inactive results. Cut-off read from the data, not from the text of the source: active = inhibition above about 8.5%; inactive = the rest.

This test concerns HIV-1 gp120 / PG9 antibody interaction. Briefly: small molecules engaging PG9 antibody – biochemical, TR-FRET, primary screen (AID 624416). Particulars: TR-FRET gp120-PG9 antibody binding; at 6.7 µM; stronger effect = higher value.
As to `COc1ccc(NC(=O)N(C)C[C@@H]2OCCCC[C@@H](C)Oc3ccc(NC(=O)NC4CCCCC4)cc3C(=O)N([C@H](C)CO)C[C@@H]2C)cc1`, the inhibition was -0.95%.

For the molecule `Nc1ncnc2c1ncn2[C@@H]1O[C@H](C(=O)N[C@@H](CCc2ccccc2)C(=O)NCC(=O)N2CCOCC2)[C@@H](O)[C@H]1O`, the inhibition was -1.35%.

As for `O=S1(=O)c2c(cccc2N2CCCC2)O[C@H](COCc2ccccc2)CN1C1CC1`, the inhibition was -1.25%.

Consider `COc1ccc(-n2nc3c(c2NC(=O)c2ccc(N4C(=O)CCC4=O)cc2)CSC3)cc1`, for which the inhibition was 0.18%.

Consider `CCc1ccccc1OCC(=O)Nc1ccc2c(c1)OCCO2`, for which the inhibition was -0.52%.

As for `CCc1c(-c2ccccc2)nc(N)c(C#N)c1-c1cccs1`, the inhibition is -2.39%.

Consider `C=CCN=C1NC(c2ccccc2)C(C(=O)OC)=C(C)N1Cc1ccc(C(F)(F)F)cc1` (configuration not stated), for which the inhibition was -0.19%.

As for `O=C(Nc1c(Br)cc2c(c1Br)Cc1cc([N+](=O)[O-])ccc1-2)C(Cl)Cl`, the inhibition was 17.5% (active).

As for `Nc1[nH]c(C(=O)c2ccc(Br)cc2)c(-c2ccc3c(c2)OCO3)c1C(=O)NCCc1c[nH]c2ccccc12`, the inhibition is 0.87%.

Take `COc1ccccc1-c1ccc([C@@H]2C[C@H]3[C@H](CON3C)CN2S(=O)(=O)c2cc(Cl)cc(Cl)c2)cc1`: the inhibition was -0.23%.

For the molecule `Cn1c(SCC(=O)Nc2ccc(Br)cc2F)nnc1-c1ccco1`, the inhibition was 2.43%.

For `COc1ccc(CCNC(=O)CSc2nc(-c3ccc(OC)c(OC)c3)ccc2C#N)cc1`, the inhibition is 16% (active).

In the case of `Cc1nc(-c2ccccc2)sc1-c1nnc(C2CC2)o1`, the inhibition is -1.07%.

Regarding `CC1CCN(S(=O)(=O)c2ccc3[nH]c(=O)ccc3c2)CC1`, the inhibition was 0.02%.

For the molecule `CN[C@H]1C[C@H]2c3[nH]c4c(-c5ccccc5)cccc4c3CCN2C(=O)[C@H]1[C@H](C)O`, the inhibition was -0.87%.

Consider `C=CCN1C(=O)N(Cc2ccccc2)c2ccccc2S1(=O)=O`, for which the inhibition was -0.26%.

As to `CC1CCCN(c2cccc3c2S(=O)(=O)N(Cc2ccc(F)cc2)[C@@H](C)[C@H](c2ccccc2)O3)C1` (some centres not stated), the inhibition was 0.43%.

For `COCCNC(=O)c1ccccc1-c1nc(-c2ccccc2Cl)no1`, the inhibition is -2.1%.

`COc1ccc(NC(=O)CC(NC(C)c2ccccc2)C(=O)O)cc1` (configuration not stated): the inhibition is -1.77%.

Consider `O=C(N[C@H](Cc1ccccc1)C(=O)N1CCCN(Cc2cccs2)CC1)[C@H]1O[C@@H](n2ccc(=O)[nH]c2=O)[C@H](O)[C@@H]1O`, for which the inhibition was -1.49%.

Regarding `CC(C)C(=O)Nc1cccc(NC(=O)c2ccc([N+](=O)[O-])cc2Cl)c1`, the inhibition was -0.82%.

With `COc1cccc(CNC(=O)[C@H]2CCCN2C(=O)[C@H]2CCCN2C(=O)c2ccc(F)cc2)c1`, the inhibition is -1.74%.

With `CCOc1cccc(NC(=O)Cn2nc(-c3ccc4c(c3)OCCO4)ccc2=O)c1`, the inhibition was 9.11% (active).

`COC(=O)[C@]1(Cc2ccccc2)NC=C(C(=O)c2ccccc2)[C@@H]1c1cccc(OC)c1`: the inhibition is -1.25%.

For the molecule `CC(=O)Nc1ccc(S(=O)(=O)N2CCN(S(=O)(=O)c3cccs3)CC2)cc1`, the inhibition was 1.11%.

For the molecule `CC(=O)C1=C(C)N(Cc2ccc(Cl)cc2)C(=S)NC1c1ccc(F)cc1` (configuration not stated), the inhibition was -2.38%.

`C=CCOc1cccc(C2C(C(=O)c3ccc(C)o3)=C(O)C(=O)N2CCCn2ccnc2)c1` (configuration not stated): the inhibition was 11.1% (active).

With `Cc1nnc(OCC(=O)NCCC2=CCCCC2)c2ccccc12`, the inhibition was -0.11%.

With `Cc1nc(-c2ccccc2)sc1-c1nc(-c2ccccc2)ncc1S(=O)(=O)c1ccccc1`, the inhibition was 10.9% (active).

As for `COCc1[nH]nc2c1C(c1ccccc1)N(c1ccccc1)C2=O` (configuration not stated), the inhibition was 0.32%.

`Cc1ccc(NC(=O)N2c3ccccc3SC2c2ccco2)c(C)c1` (configuration not stated): the inhibition was 0.01%.

Turning to `N#Cc1cccc(C(=O)NCC2CCN(C(=O)C(=O)c3cc4ccccc4o3)CC2)c1`, the inhibition is -0.57%.

Take `O=C(CSc1nc(C2CC2)nc2ccccc12)Nc1ccc2c(c1)OCCO2`: the inhibition was -1.48%.

As for `COC(=O)[C@]12C[C@H](CC(=O)NCCCCc3ccccc3)C(=O)N(Cc3ccc4c(c3)OCO4)C1=C[C@H](C(C)(C)C)O[C@@H]2C`, the inhibition is 1.2%.

Consider `CCc1cccc(NC(=O)C2CCCN(S(=O)(=O)c3ccc4[nH]c(=O)ccc4c3)C2)c1` (configuration not stated), for which the inhibition is 0.8%.

For the molecule `COc1ccc(C)cc1NC(=O)CSc1ccc(Cl)cc1`, the inhibition is -1.28%.

Take `COC(=O)c1cc2c(c3c4ccccc4n(S(=O)(=O)c4cccc(C)c4)c13)C(=O)N(Cc1ccccc1)C2`: the inhibition was 0.57%.

With `COc1cccc(CC(=O)N2CCN(C(=O)C(=O)c3cccc(C(F)(F)F)c3)CC2)c1`, the inhibition was 0.18%.

Regarding `O=C1[C@@H](c2ccccc2)[C@@H](c2ccccc2)N1c1ccccc1`, the inhibition is -1.27%.

Turning to `Cc1[nH]c2ccccc2c1SCC(=O)Nc1nccs1`, the inhibition was -0.77%.

Turning to `COc1cccc(NS(=O)(=O)c2ccc3[nH]cc(C(=O)NCCCOC(C)C)c(=O)c3c2)c1`, the inhibition was 10.3% (active).

Regarding `COc1cccc(CNC(=O)c2cccnc2Sc2ccc(Cl)cc2)c1`, the inhibition was 14.9% (active).

On to `Cc1ccc(F)c(NC(=O)CCOc2ccccc2C)c1`, for which the inhibition was -0.27%.

In the case of `CCc1ccc(C(=O)CSc2nnc(C)c(=O)[nH]2)cc1`, the inhibition is -0.93%.

`COC(=O)C1=C(C)N(Cc2ccccc2C(F)(F)F)C(=NCc2ccc(C(F)(F)F)cc2)NC1c1ccc(F)cc1` (configuration not stated): the inhibition was -2.66%.

On to `CCCOc1ccc(C2C(C(=O)c3ccc(C)o3)=C(O)C(=O)N2CCCn2ccnc2)cc1` (configuration not stated), for which the inhibition is 54.6% (active).

Regarding `COc1ccc(Cl)cc1NC(=O)Cn1nc(-c2ccc(C)cc2)n(C)c1=S`, the inhibition is 11% (active).

As to `Cc1nc(NC(=O)C(C)(C)C)sc1[N+](=O)[O-]`, the inhibition is -0.45%.

Regarding `O=C(O)CCCCCNc1ncnc2ccc(Br)cc12`, the inhibition is 18.3% (active).

`N#C/C=C1\Sc2ccccc2C(=O)N1CC(=O)N1CCN(S(=O)(=O)c2ccccc2)CC1`: the inhibition was 16.5% (active).

Turning to `Cc1nc(NC(=O)CCC(=O)O)sc1C(=O)N(C)C`, the inhibition was 0.5%.

Turning to `CC1Cc2cc(/C(O)=C3\C(=O)C(=O)N(CCN4CCOCC4)C3c3ccccc3F)ccc2O1` (configuration not stated), the inhibition was 13.2% (active).

In the case of `COC(=O)[C@H](CC(C)C)NS(=O)(=O)c1c(F)cccc1F`, the inhibition was -2.8%.

On to `COc1ccc(Sc2ccc(NC(=O)c3cccc(Cl)c3)cc2C#N)cc1`, for which the inhibition was -1.17%.

Consider `COC(=O)[C@]12C[C@H](CC(=O)NCc3ccc(OC)c(OC)c3)C(=O)N(Cc3ccccc3)C1=C[C@H](C(C)C)O[C@@H]2C1CC1`, for which the inhibition was -0.45%.

On to `Nc1ncnc2c1ncn2[C@@H]1O[C@H](C(=O)N[C@@H](CCc2ccccc2)C(=O)N2CCCN(Cc3cccs3)CC2)[C@@H](O)[C@H]1O`, for which the inhibition is 0.34%.

Turning to `CCOC(=O)c1ccc(NC(=O)Cn2cnc3cc(C)c(C)cc32)cc1`, the inhibition is -1.34%.

For `CCOc1cc2ccccc2cc1C(=O)Nc1ccccn1`, the inhibition is 12.2% (active).

`Cc1nnc(SCC(=O)NCc2cccs2)[nH]c1=O`: the inhibition is 1.17%.

`CC(C)CNc1cccc2c1S(=O)(=O)N[C@H](C)CO2`: the inhibition is -0.69%.

As to `Cc1cc2c(cc1C)N1C(=O)c3cc4ccccc4cc3NC(=O)C1C(=O)N2` (configuration not stated), the inhibition is 9.79% (active).

For `CC(C)[C@H]1COCCS(=O)(=O)N1Cc1ccccc1-c1cccc2c1sc1ccccc12`, the inhibition is -1.17%.

In the case of `Cc1nn(C)cc1C(=O)Nc1ccccc1Br`, the inhibition was -1.45%.

Regarding `O=C(Nc1nnc(-c2ccccc2F)s1)c1ccccc1F`, the inhibition is 13.2% (active).

Take `O=C(CN1CCCSc2ccccc21)N1CCN(S(=O)(=O)c2cccc(F)c2)CC1`: the inhibition was -0.88%.

For `COC(=O)[C@]12C[C@H](CC(=O)NCCc3ccccc3OC)C(=O)N(Cc3ccccc3)C1=C[C@H](C(C)C)O[C@@H]2C1CC1`, the inhibition is -0.91%.

In the case of `CC(C)CCNC(=O)c1cccnc1Sc1ccccc1`, the inhibition is -0.45%.

Take `O=C(COC(=O)Cn1cnc2ccccc21)Nc1cccc2c1C(=O)c1ccccc1C2=O`: the inhibition was -1.23%.

For `NC(=O)c1ncn([C@@H]2O[C@H](C(=O)O)[C@@H](O)[C@H]2O)n1`, the inhibition was -0.47%.

With `C=CC1=CCN(S(=O)(=O)C(C)(C)C)[C@@H]1CCO`, the inhibition is 0.76%.

With `CC(C)[C@@H](C)/C=C/[C@@H](C)[C@H]1CC[C@@H]2[C@]1(C)CCC1[C@]23C=C[C@]2(C[C@@H](O)CC[C@]12C)N(c1ccc([N+](=O)[O-])cn1)O3` (some centres not stated), the inhibition was -1.14%.

As for `Cc1cc(N2CCN(C(=O)OC(C)(C)C)C[C@H]2C)ccc1N1CCN(Cc2ccccc2)[C@H](C)C1`, the inhibition is -1.9%.

As to `O=C(NCc1ccc2c(c1)OCO2)c1c(O)nc2sccn2c1=O`, the inhibition is -1.43%.

Take `O=C(NCc1ccccc1)[C@@H]1CCCN1C(=O)[C@@H](NS(=O)(=O)c1ccc(F)cc1F)C1CCCCC1`: the inhibition was -0.43%.

In the case of `Nc1ccn([C@@H]2O[C@H](C(=O)N[C@H]3CCCCNC3=O)[C@@H](O)[C@H]2O)c(=O)n1`, the inhibition is -0.25%.

Regarding `CN1CCCc2nc(-c3ccccc3)ccc21`, the inhibition is -1.37%.

Regarding `COc1ccccc1C(=O)N1O[C@]23C=C[C@]14C[C@@H](O)CC[C@]4(C)C2CC[C@]1(C)[C@@H]([C@H](C)/C=C/[C@H](C)C(C)C)CC[C@H]13` (some centres not stated), the inhibition was 0.64%.

As to `Cc1cc(Br)cn2c(Cc3ccccc3C(F)(F)F)c(-c3ccc(C#N)cc3)nc12`, the inhibition is 0.29%.

Turning to `Cc1ccc(N)cc1CN1CCN(c2ncc(Cc3ccccc3)cn2)CC1`, the inhibition was -3.21%.

On to `COc1cccc(NC(=O)N(C)C[C@@H]2OCc3cn(nn3)CCCC(=O)N([C@@H](C)CO)C[C@H]2C)c1`, for which the inhibition is 0.85%.

In the case of `CCN(CC)S(=O)(=O)c1cc(C(=O)Nc2ccccn2)ccc1C`, the inhibition is -1.5%.

On to `O=C(NCc1ccc(Cl)cc1)c1cc(=O)nc2sc(-c3ccccc3)nn12`, for which the inhibition is -2.19%.
